Values joined by “and” are separate entries in the source; they are usually repeats but may differ in a detail not shown here. Equal entries are not always repeated. Inconclusive results are not listed. Entries that show only a call come without a potency. The source holds several records for some structures; these can differ, active in one and inactive in another. Active and inactive are the calls of the source. Calls come from the whole dose curve; as a rule, active = well fitted curve in the direction sought with a large enough effect; inconclusive = small, poorly fitted or top-dose-only effect, or another doubt; inactive = no such curve, though single readings can be large; an effect the other way counts as inactive or inconclusive. Where a SMILES comes first, the peptide text is derived from it. [ ]: non-standard residue; d: D form. pGlu = O=C1CC[C@@H](C(=O)O)N1; Thz = O=C(O)[C@@H]1CSCN1

Test [1] addresses Glutathione peroxidase 1 (Homo sapiens) (UniProt P07203). Description: Primary qHTS Assay for Inhibitors of Recombinant Selenoprotein Glutathione Peroxidase 1 (GPX1) (AID 1845191). Note: nearly all actives have a fitted effect of over 65% in size. Note: potency is the fitted concentration of half-maximal effect. Put shortly: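 Recombinant GPX1 (10 nM final) was preincubated with compound for 30 min at room temperature, then reacted with 1 mM GSH, 0.5 mM CHP, 0.5 mM NADPH and 100 nM glutathione reductase; NADPH fluorescence (340/450 nm) was read at 0 and 15 min.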

The target of test [2] is Phospholipid hydroperoxide glutathione peroxidase GPX4 (Homo sapiens) (UniProt P36969). Description: Primary qHTS Assay for Inhibitors of Recombinant Selenoprotein Glutathione Peroxidase 4 (GPX4) (AID 1845192). For activity change, negative = inhibition: series mostly up to about 50 µM. Note: nearly all actives have a fitted effect of over 65% in size. Note: potency is the fitted concentration of half-maximal effect. Put shortly: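 GR-coupled readout: 100 nM GR, 1 mM GSH, 0.5 mM NADPH; NADPH fluorescence (ex 340/em 450 nm) read at t=0 and after 15 min RT. GPX4 200 nM, preincubated 30 min with compound; substrate 0.5 mM CHP.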

Test [3] has as its target Luciferin 4-monooxygenase (Photinus pyralis) (UniProt P08659). Description: Primary firefly luciferase (FLuc) qHTS assay for identification of artifact compounds. (AID 1845220). For activity change, negative = inhibition: series mostly up to about 54 µM. Note: nearly all actives have a fitted effect of over 60% in size. Put shortly:
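qHTS, 15 min compound preincubation with substrate (10 uM luciferin, 10 uM ATP) at RT, then 10 nM FLuc; 5 min; luminescence; % inhibition vs no-enzyme/DMSO controls, 4-parameter Hill fit.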

Test [4] can be described thus: Primary fluorescence-based thiol-reactive (MSTI) qHTS assay for identification of artifact compounds. (AID 1845221).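 Note: series mostly up to about 54 µM; thiol-reactive compounds lower the probe fluorescence signal; nearly all actives have a fitted effect of over 65% in size.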 The procedure, abridged:
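First, 4 uM MSTI in 2% DMSO/PBS pH 7.4 was dispensed; next, compounds were added; then plates sat 1 h at room temperature without light. Finally, emission at 598 nm was recorded.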

Chain of Phospholipid hydroperoxide glutathione peroxidase GPX4 (Homo sapiens) (P36969 whole entry, looked up): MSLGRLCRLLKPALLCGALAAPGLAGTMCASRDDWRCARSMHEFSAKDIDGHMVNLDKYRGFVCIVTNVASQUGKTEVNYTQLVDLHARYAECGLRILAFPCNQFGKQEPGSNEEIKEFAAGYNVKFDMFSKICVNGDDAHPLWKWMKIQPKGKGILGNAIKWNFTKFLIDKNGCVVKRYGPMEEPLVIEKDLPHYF
Chain of Glutathione peroxidase 1 (Homo sapiens) (P07203 whole entry, looked up): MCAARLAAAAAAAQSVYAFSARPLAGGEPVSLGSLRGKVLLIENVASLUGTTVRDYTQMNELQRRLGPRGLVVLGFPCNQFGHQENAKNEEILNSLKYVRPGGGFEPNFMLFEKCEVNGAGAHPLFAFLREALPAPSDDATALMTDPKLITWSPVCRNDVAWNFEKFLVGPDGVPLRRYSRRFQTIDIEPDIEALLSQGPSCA

On to `O=C(O)[C@H](CC(=O)N1C[C@H]2CCCC[C@H]2C1)Cc1ccccc1`, for which the Potency result in test [1], in test [2] and in test [3] was “inactive” each time. The outcome in test [4] was inactive.
Turning to `Cc1onc(-c2c(F)cccc2Cl)c1C(=O)N[C@@H]1C(=O)N2[C@@H]1SC(C)(C)[C@@H]2C(=O)O`, the Potency entry in test [1], in test [2] and in test [3] was “inactive” in each case. In test [4], the result was inactive.
Consider `COc1cc(NC(C)CCCN)c2ncccc2c1` (stereo unspecified), for which the Potency result in test [2] is “inactive”.
Consider `O=C(O)CC1CC(c2ccccc2)=NO1` (stereo unspecified), for which the Potency result in test [1], in test [2] and in test [3] was “inactive” each time. Moreover, the outcome in test [4] was inactive.
On to `Cc1cc(O)c2ccccc2c1O`, for which the Potency entry in test [2] was “inactive”.
Turning to `CC1(C)S[C@@H]2[C@H](NC(=O)[C@H](NC(=O)N3CCN(S(C)(=O)=O)C3=O)c3ccccc3)C(=O)N2[C@H]1C(=O)O`, the Potency result in test [1], in test [2] and in test [3] was “inactive” in each case. Further, in test [4], the call was inactive.
On to `CC(=O)O[C@H]1C[C@@]2(C)[C@@H](C[C@@H](O)[C@H]3[C@@]4(C)CC[C@@H](O)[C@@H](C)[C@@H]4CC[C@@]32C)/C1=C(\CCC=C(C)C)C(=O)O`, for which the Potency entry in test [1], in test [2] and in test [3] was “inactive” in each case. Further, in test [4], the result was inactive.
In the case of `[O-][n+]1ccccc1SSc1cccc[n+]1[O-]`, the Potency result in test [1] and in test [2] was “inactive” throughout.
Take `CCCCCCOc1ccccc1C(N)=O`: the Potency entry in test [1] and in test [2] was “inactive” in each case.
With `Cc1cc(NC2CCCCC2)nc(-n2nc(C)cc2C)n1`, the Potency entry in test [1] and in test [2] was “inactive” in each case.
On to `COc1cc(CNC(=O)CCCC/C=C/C(C)C)ccc1O`, for which the Potency entry in test [1], in test [2] and in test [3] was “inactive” throughout. Also, in test [4], the result was inactive.
On to `O=C(O)/C=C\C(=O)O`, for which the Potency result in test [1] and in test [2] was “inactive” throughout.
Take `CC(=O)SCC(CC(=O)c1ccc(C)cc1)C(=O)O` (stereo unspecified): the Potency result in test [1] and in test [2] was “inactive” in each case. In test [4], the call was inactive.
Take `CN1[C@@H]2CC[C@H]1CC(OC(=O)C(CO)c1ccccc1)C2` (stereo partly specified): the Potency entry in test [2] and in test [3] was “inactive” in each case. In test [4], the call was inactive.
As to `CC(C(=O)O)c1ccc2c(c1)[nH]c1ccc(Cl)cc12` (stereo unspecified), the Potency result in test [1], in test [2] and in test [3] was “inactive” each time. Also, the outcome in test [4] was inactive.
Take `O=C1CC[C@@H](C(=O)N2CSC[C@H]2C(=O)O)N1` ([pGlu]-[Thz]-OH): the Potency entry in test [1], in test [2] and in test [3] was “inactive” each time. Further, the call in test [4] was inactive.
With `CN1[C@@H]2CC[C@H]1CC(OC(c1ccccc1)c1ccccc1)C2` (stereo partly specified), the Potency result in test [1], in test [2] and in test [3] was “inactive” each time. Moreover, the result in test [4] was inactive.
For the compound `Nc1ccc(O)c(C(=O)O)c1`, the Potency result in test [2] is “inactive”.
As for `CCNC(=O)[C@H]1O[C@@H](n2cnc3c(N)nc(NCCc4ccc(CCC(=O)O)cc4)nc32)[C@H](O)[C@@H]1O`, the Potency entry in test [1], in test [2] and in test [3] was “inactive” each time. For the same compound, the compound was classed as inactive in test [4].
Consider `COC(=O)C1=C(C)NC(C)=C(C(=O)OCC(C)=O)C1c1ccccc1[N+](=O)[O-]` (stereo unspecified), for which the Potency result in test [2] is “inactive”.
As for `O=C(O)Cc1cccc(-c2cc(CCCCCCc3ccc(O[C@H]4O[C@H](CO)[C@@H](O)[C@H](O)[C@@H]4O)c(-c4cccc(CC(=O)O)c4)c3)ccc2O[C@H]2O[C@H](CO)[C@@H](O)[C@H](O)[C@@H]2O)c1`, the activity, negative = inhibition in test [1] was -5.05% [at 0.4 µM] (inactive). The activity change, negative = inhibition in test [2] is -19% [at 0.409 µM] (inactive). The outcome in test [3] is “inactive [at 0.464 µM]”. Besides, the activity change, negative = thiol reactive in test [4] was 33.1% [at 0.461 µM] (inactive).
Consider `CC1(C)[C@@H](O)CC[C@]2(C)[C@H]3C(=O)C=C4[C@@H]5C[C@@](C)(C(=O)O)CC[C@]5(C)CC[C@@]4(C)[C@]3(C)CC[C@@H]12`, for which the Potency entry in test [1] and in test [3] was “inactive” each time. The Potency result in test [2] was “inactive and 8.91 µM (active)”. The compound was called inactive in test [4].
For the compound `C/C(=N\O)c1ccc(OCC(=O)N2CCCCC2)cc1`, the Potency result in test [1] and in test [2] was “inactive” in each case. In addition, the result in test [4] was inactive.
In the case of `Nc1c(CC(=O)O)cccc1C(=O)c1ccc(Br)cc1`, the Potency result in test [1] and in test [2] was “inactive” throughout.
Regarding `COc1ccc(-c2cc(=S)ss2)cc1`, the Potency in test [1] was 11.4 µM (active). The Potency result in test [2] was “inactive”.
`CC1(C)S[C@@H]2[C@H](NC(=O)[C@H](N)c3ccc(O)cc3)C(=O)N2[C@H]1C(=O)O`: the Potency result in test [2] and in test [3] was “inactive” throughout.
In the case of `C[C@H](O)[C@H](O)[C@H]1CNc2nc(N)[nH]c(=O)c2N1`, the results for the Potency in test [1] and in test [2] were 18 µM (active) and 20.2 µM (active), respectively. The Potency result in test [3] is “inactive”. Further, the compound was classed as inactive in test [4].
`NS(=O)(=O)C#Cc1ccccc1`: the Potency result in test [1] and in test [2] was “inactive” each time.
Consider `CC(=O)c1ccc(OCC(=O)N2CCCCC2)cc1`, for which the Potency result in test [1], in test [2] and in test [3] was “inactive” throughout. Moreover, the outcome in test [4] was inactive.
On to `Cc1ccc2c(n1)Oc1ccc(C(C)C(=O)OCC(=O)N(C)C)cc1C2` (stereo unspecified), for which the Potency entry in test [1] and in test [2] was “inactive” each time. Further, the outcome in test [4] was inactive.
As for `CC1(C)[C@@H](O[C@H]2O[C@H](C(=O)O)[C@@H](O)[C@H](O)[C@H]2O[C@@H]2O[C@H](C(=O)O)[C@@H](O)[C@H](O)[C@H]2O)CC[C@]2(C)[C@H]3C(=O)C=C4[C@@H]5C[C@@](C)(C(=O)O)CC[C@]5(C)CC[C@@]4(C)[C@]3(C)CC[C@@H]12`, the Potency entry in test [2] and in test [3] was “inactive” each time. In addition, in test [4], the compound was classed as inactive.
In the case of `C#CC1(O)CC[C@H]2[C@@H]3CCC4=CCCC[C@@H]4[C@H]3CC[C@@]21C` (stereo partly specified), in test [2], the Potency result is “inactive”.
For the compound `COc1cc(/C=C/C(=O)N2CCN(CC(=O)N3CCCC3)CC2)cc(OC)c1OC`, the Potency entry in test [1], in test [2] and in test [3] was “inactive” in each case. Further, the compound was called inactive in test [4].
As for `OCC1O[C@H]([S-])[C@H](O)[C@@H](O)[C@@H]1O.[Au+]` (stereo partly specified), in test [2], the Potency entry was “inactive”.
As for `CN(C)CCn1nnnc1SCC1=C(C(=O)O)N2C(=O)[C@@H](NC(=O)Cc3csc(N)n3)[C@H]2SC1`, the Potency was 4.53 µM (active) in test [1] and 12.6 µM (active) in test [2].
Consider `COC(=O)[C@H]1[C@H]2C[C@@H]3c4[nH]c5cc(OC)ccc5c4CCN3C[C@H]2C[C@@H](OC(=O)/C=C/c2cc(OC)c(OC)c(OC)c2)[C@@H]1OC`, for which the Potency entry in test [1] and in test [3] was “inactive” in each case.
